Bioassay records as filed in PubChem.
GALR2 agonist: GALR2 receptor agonists, primary screen, cell-based; Galanin receptor type 2 (Homo sapiens), O43603; AID 803, 2007; hit rate 0.48% among 140,000; activation, % (concentration not given with the values); GALR2-expressing cells, agonist activation read-out; in the data active means activation above about 5%, passing the limit was not always enough
Target sequence (O43603 whole entry, looked up): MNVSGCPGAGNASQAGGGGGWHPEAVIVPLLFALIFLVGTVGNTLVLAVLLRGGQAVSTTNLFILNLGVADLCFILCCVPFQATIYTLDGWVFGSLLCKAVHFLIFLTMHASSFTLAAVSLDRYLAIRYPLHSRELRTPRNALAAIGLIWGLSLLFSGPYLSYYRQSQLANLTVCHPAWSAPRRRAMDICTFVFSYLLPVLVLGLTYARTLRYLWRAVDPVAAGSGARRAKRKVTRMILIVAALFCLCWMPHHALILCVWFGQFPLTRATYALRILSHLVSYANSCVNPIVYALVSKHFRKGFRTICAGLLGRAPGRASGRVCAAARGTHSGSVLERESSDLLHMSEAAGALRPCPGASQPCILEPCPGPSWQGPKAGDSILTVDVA
S1P2 blocker: human S1P2 receptor antagonists, primary screen, cell-based; Sphingosine 1-phosphate receptor 2 (Homo sapiens), O95136; cell-based S1P2 antagonist assay, inhibition at 5 uM; inhibition, % at 5 µM; hit rate 0.21% among 97,000; AID 736, 2007; in the data active means inhibition above about 45%;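 further: CRE beta-lactamase reporter cells expressing human S1P2 stimulated with S1P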
GALR2 antag: GALR2 antagonists in receptor-expressing cells, primary screen | inhibition, % at 4 µM | AID 828, 2007 | hit rate 0.39% among 140,000 | antagonist mode; in the data active means inhibition above about 27%;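 further: cells stimulated with galanin 1-16 at roughly its EC80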
PostGolgi ctrl: growth inhibition of yeast control strain, primary screen, counter-screen for post-Golgi transport modulator project; AID 738, 2007; inhibition, % at 10 µM; efflux-deficient yeast background strain, growth absorbance A615, 16 h; hit rate 5% among 98,000
PostGolgi yeast: phenotypic screen on post-Golgi transport, primary screen; hit rate 0.9% among 98,000; AID 739, 2007; inhibition, % at 10 µM; post-Golgi transport phenotypic cell assay;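 further: yeast cells grown in 1536-well plates; yeast grown about 18 h at 30C before absorbance read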
S1P2 ag: S1P2 receptor agonists, primary screen, cell-based; Sphingosine 1-phosphate receptor 2 (Homo sapiens), O95136; S1P2-expressing cell line, agonist reporter read-out; activation, % at 4.5 µM; hit rate 0.46% among 97,000; in the data active means activation above about 16%
A number is an active result; 0 = inactive; - = not tested or not shown. The sample as a whole holds a higher share of hits than the screen did. Unless noted, no stated cut-off is given here; in the data, active means inhibition above about 30%; inactive means the rest.

SMILES	GALR2 agonist	S1P2 blocker	GALR2 antag	PostGolgi ctrl	PostGolgi yeast	S1P2 ag
O=C(N=Nc1c(O)[nH]c2ccc(Br)cc12)c1cc(-c2cccc3ccccc23)n[nH]1	0	-	0	-	-	-
O=c1[nH]c(NCCO)nc2c1C1(CCCCC1)Cc1ccccc1-2	0	0	0	31	0	0
Nc1c(C(=O)Nc2ccc(F)cc2)sc2nc(-c3ccco3)ccc12	0	0	0	39.7	0	0
Cc1ccc(NS(=O)(=O)c2ccc(N3C(=O)CCC3=O)cc2)cc1	0	0	0	0	0	0
Cc1ccc(-n2c(=O)c(C#N)cc3c(=O)n4ccccc4nc32)cc1	8.7	-	0	-	-	-
CCN(CC)c1ccc2cc(C(=O)Nc3ccccn3)c(=O)oc2c1	19.2	-	0	0	0	-
COc1ccc(-c2nnc(SCC(=O)c3ccc(C)o3)o2)cc1	0	0	0	-	-	0
O=C(N1CCOCC1)N1CCC(NC(=O)C23CC4CC(CC(C4)C2)C3)CC1	0	0	0	-	-	0
O=C(NC1CCCCCC1)C1CCC(CNS(=O)(=O)c2ccc(Br)s2)CC1 (configuration not stated)	5.3	-	0	-	-	-
COc1cc(-c2cn(S(=O)(=O)c3cccc4nsnc34)nc2N)cc(OC)c1OC	0	0	0	0	0	0
N#Cc1ccc(-c2cccnc2)nc1SCc1ccc(Cl)c(Cl)c1	0	-	0	-	-	-
CCCCn1nc(C(=O)Oc2ccc3c(C)cc(=O)oc3c2)c2ccccc2c1=O	0	-	0	-	-	-
COc1cccc(-c2nn3c(-c4cccc(C)c4)nnc3s2)c1	0	-	0	43.5	0	-
Cc1cccc(S(=O)(=O)NC(Cc2c[nH]c3ccccc23)C(=O)O)c1 (configuration not stated)	0	-	0	-	-	-
Cc1nc(CS(=O)(=O)c2ccccc2)cc(Sc2ccc(Cl)cc2Cl)n1	0	0	0	37	0	0
N#Cc1cc2c(nc1SCC(=O)N1CCCCC1)CCCC2	0	0	0	0	0	32
Cc1ccc(-c2cn(S(=O)(=O)c3cccc4nsnc34)nc2N)cc1	0	0	0	0	48	0
O=C(Nc1ccc(S(=O)(=O)N2CCc3ccccc32)cc1)c1ccc2c(c1)OCO2	0	0	0	36.7	0	0
COc1cc(C(=O)Nc2ccc(S(=O)(=O)N3CCc4ccccc43)cc2)cc(OC)c1OC	0	0	0	0	0	0
Nc1nc2sc3c(c2c(=O)s1)CCCC3	0	0	0	39	0	0
COc1cccc(C(=O)N2CCN(C3CCC(c4ccccc4)CC3)CC2)c1OC (configuration not stated)	0	0	0	54	94	0
COc1ccc(-c2noc(CSc3nnc(Cc4ccccc4)n3-c3ccc(Cl)cc3)n2)cc1	0	0	0	0	0	0
CCOC(=O)N1CCN(CC(=O)Nc2ccc(Oc3ccccc3)cc2)CC1	0	0	0	32	0	0
COc1ccc(C(=O)c2sc3nc(-c4ccccc4)ccc3c2N)cc1OC	0	57	0	0	0	0
c1csc(C2Nc3cccc4cccc(c34)N2)c1	0	0	0	31.7	0	0
SMILES	GALR2 agonist	S1P2 blocker	GALR2 antag	PostGolgi ctrl	PostGolgi yeast	S1P2 ag
CC1CN=C2C(C(=O)Nc3ccccc3)=C(O)CC(c3ccccc3)N21 (configuration not stated)	0	-	0	-	-	-
CCOC(=O)c1cc(-c2ccccc2)sc1NC(=O)C(C)OC(=O)c1cccnc1Cl (configuration not stated)	0	-	0	-	-	-
COc1ccc(C(=O)CSc2nc(N)nc(SC)c2C#N)cc1	0	0	0	33	0	0
COc1ccccc1NC(=O)CN1CCN(CC(=O)Nc2ccc(OCc3ccccc3)cc2)CC1	0	0	0	51	0	0
COc1ccc(-c2nn(C)c(=O)c3ccccc23)cc1NS(C)(=O)=O	0	0	0	0	0	0
CN(C)c1oc(-c2ccccc2Cl)nc1S(=O)(=O)c1ccccc1	0	0	0	31.9	0	0
COc1ccc(OC)c(Nc2nc(-c3cccs3)cs2)c1	0	0	0	0	0	0
CCN(CC)c1ccc(C(=O)OCC(=O)Nc2sccc2C#N)cc1	0	-	0	-	-	-
Fc1cccc(NC(=S)NCc2cccnc2)c1	0	-	0	-	-	-
Cc1ccc2nc3c(cc2c1)c(NC(=O)c1ccccn1)nn3CC(C)C	0	0	0	0	0	19
Cc1cc(C)n2c(-c3ccccc3Cl)nnc2n1	0	-	0	-	-	-
CCN1CCN(c2ccc(NC(=O)c3ccc4c(c3)[nH]c(=O)n4Cc3ccc(F)cc3)cc2)CC1	0	-	0	-	-	-
Cc1cc(=O)oc2ccc(OCC(=O)N(Cc3ccc(F)cc3)Cc3ccco3)cc12	0	0	0	44	0	0
CC1CCCCC1n1c(=S)[nH]c2ccccc2c1=O (configuration not stated)	0	0	0	53	0	0
CCc1cccc(C)c1NC(=O)CN1C(=O)c2ccccc2S1(=O)=O	0	0	0	0	0	0
COc1ccc(C(=O)OC(C(=O)c2ccccc2)c2ccccc2)cc1 (configuration not stated)	0	0	0	66	0	0
Cc1cccc(C)c1OCC(=O)N=Nc1c(O)[nH]c2ccc(Br)cc12	0	0	0	38	0	0
CN(C(=O)COC(=O)c1cc(NS(=O)(=O)c2cc([N+](=O)[O-])ccc2Cl)ccc1O)C1CCCCC1	0	-	0	-	-	-
CCN(CC)c1ccc(NC(=O)Nc2ccccc2C(F)(F)F)cc1	0	0	0	0	0	62
COC(=O)c1ccccc1OCCCN(C)C	0	-	0	-	-	-
CC(c1nnc(SCn2nnc3ccccc3c2=O)n1-c1ccc(Cl)cc1)N(C)C (configuration not stated)	0	-	0	0	67	-
COc1ccc(OC)c(-c2cc(C3CCN(c4cc(Cl)nc(N)n4)CC3)[nH]n2)c1	0	0	0	34	0	0
COc1ccccc1-c1cc(C(=O)NC(C)c2ccccc2)no1 (configuration not stated)	0	0	0	61	0	0
O=c1c2cnn(-c3ccccc3)c2nc(-c2cccs2)n1-c1cccc(Cl)c1	0	-	0	-	-	-
N#CCSc1nnc(COc2ccccc2)n1-c1ccccc1	0	0	0	-	-	0
SMILES	GALR2 agonist	S1P2 blocker	GALR2 antag	PostGolgi ctrl	PostGolgi yeast	S1P2 ag
CCn1c(-c2ccccc2Cl)nn(CC(=O)Nc2ccccc2C)c1=S	0	0	0	0	0	0
Cc1cc(NCCC(C)C)n2nc(C)c(-c3ccccc3)c2n1	0	0	0	52.6	0	0
O=C(Nc1nc(-c2cccs2)cs1)c1ccc(Cl)s1	0	-	0	0	32	-
COc1ccc(C2N(S(=O)(=O)c3ccc(C)cc3)CCN2S(=O)(=O)c2ccc(C)cc2)cc1	0	0	0	0	0	0
CCC(C)n1c(SCc2ccccc2)nc2ccsc2c1=O (configuration not stated)	0	-	0	-	-	-
COc1ccccc1OCCn1c(CO)nc2ccccc21	0	0	0	0	0	0
